Laboratory results from PubChem BioAssay.
Calls of active or inactive are those of the source.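 Rule for the calls, unless noted: active = NADPH fluorescence slope more negative than the mean of all samples by about 3 SD, 99.7% confidence; inactive = the rest.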

Assays:
[1] = inhibitors of TNFa-induced NFkB p65 translocation, primary screen, imaging, HUVEC, MLSMR starter and 10KST1 sets (AID 438;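 active = inhibition above 20% together with a positive visual image hit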;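 note: compound added about 3h40 before a 20 min TNFalpha stimulation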;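 for inhibition: signal is the nuclear over cytoplasmic p65 intensity ratio per well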); conditions: HUVEC TNFa-induced p65 nuclear translocation; cell count: measured here: nuclei count (cytotoxicity indicator), at 2.08 µM; inhibition: at 2 µM, stronger effect = higher value, 0% TNFa-plus-vehicle, 100% no-TNFa wells
[2] = inhibitors of mutant huntingtin aggregation, primary screen, imaging, exon1htt(103Q)mCFP cells, high-content imaging (AID 483;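 active = visual image review flags a hit and inhibition of aggregation exceeds 20%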;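 note: compound exposure lasted 3 days before fixation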;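 for nuclei count: percent of the per-plate median nuclei count of sample wells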); conditions: exon1htt(103Q)mCFP cell line, aggregate imaging, at 2 µM; inhibition of aggregation: stronger effect = higher value; nuclei count: measured here: cell count, toxicity
[3] = inhibitors of E-selectin induction by TNFa, primary screen, imaging, HUVEC, immunofluorescence, MLSMR starter and 10KST1 sets (AID 487;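 active = visually confirmed hit in the image check and inhibition above 20%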;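 for inhibition: signal is fraction of cell area covered by stained E-selectin grains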;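 for nuclei count: 100% = median nuclei count of all wells on the same plate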); conditions: HUVEC TNFalpha-induced E-selectin immunofluorescence imaging, at 2 µM; inhibition: stronger effect = higher value; nuclei count: measured here: cell number, toxicity
[4] = target: Voltage-gated potassium channel subunit beta-2 (Rattus norvegicus) (UniProt P62483); experiment: KvBeta enzyme negative modulators, primary screen, biochemical, NADPH fluorescence (AID 622;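 active = fluorescence slope higher than the sample average by over 3 SD, cut at about -0.22 in these data, passing the limit was not always enough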;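 note: slope of raw intensity against log time taken from 70 to 1610 s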); conditions: recombinant KvBeta, 4-cyanobenzaldehyde reduction, at 10 µM, stronger effect = higher value
Chain of Voltage-gated potassium channel subunit beta-2 (Rattus norvegicus) (P62483 whole entry, looked up): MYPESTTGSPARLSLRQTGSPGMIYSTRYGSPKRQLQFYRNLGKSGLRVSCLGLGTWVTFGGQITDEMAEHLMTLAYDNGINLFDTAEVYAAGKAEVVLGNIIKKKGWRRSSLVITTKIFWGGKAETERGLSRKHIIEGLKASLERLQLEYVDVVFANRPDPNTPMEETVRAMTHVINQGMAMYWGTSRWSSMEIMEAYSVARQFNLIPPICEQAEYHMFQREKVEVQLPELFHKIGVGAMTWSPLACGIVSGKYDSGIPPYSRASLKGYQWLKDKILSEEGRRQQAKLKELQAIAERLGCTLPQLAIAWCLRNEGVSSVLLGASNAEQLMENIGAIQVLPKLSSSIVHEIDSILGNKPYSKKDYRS

[5] = target: Voltage-gated potassium channel subunit beta-2 (Rattus norvegicus) (UniProt P62483); experiment: KvBeta positive modulators, primary screen, biochemical, NADPH fluorescence (AID 623); conditions: Recombinant KvBeta, NADPH fluorescence decrease slope, 10 min; at 10 µM; stronger effect = lower value;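 note: fluorescence intensity change per second fitted from 20 to 320 s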
[6] = target: Alpha-2C adrenergic receptor (Homo sapiens) (UniProt P18825); experiment: modulators of alpha2C/GIRK thallium flux, primary screen, cell-based, HEK293 alpha2C/GIRK1/2 (AID 624;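 active = fluorescence slope after compound addition differing from the mean of all screened samples at 99.7% confidence, in either direction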;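 note: slope of fluorescence ratio to pre-addition baseline per second over 15 to 24 s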); conditions: thallium flux BTC fluorescence, at 10 µM, actives lie on both sides
Chain of Alpha-2C adrenergic receptor (Homo sapiens) (P18825 whole entry, looked up): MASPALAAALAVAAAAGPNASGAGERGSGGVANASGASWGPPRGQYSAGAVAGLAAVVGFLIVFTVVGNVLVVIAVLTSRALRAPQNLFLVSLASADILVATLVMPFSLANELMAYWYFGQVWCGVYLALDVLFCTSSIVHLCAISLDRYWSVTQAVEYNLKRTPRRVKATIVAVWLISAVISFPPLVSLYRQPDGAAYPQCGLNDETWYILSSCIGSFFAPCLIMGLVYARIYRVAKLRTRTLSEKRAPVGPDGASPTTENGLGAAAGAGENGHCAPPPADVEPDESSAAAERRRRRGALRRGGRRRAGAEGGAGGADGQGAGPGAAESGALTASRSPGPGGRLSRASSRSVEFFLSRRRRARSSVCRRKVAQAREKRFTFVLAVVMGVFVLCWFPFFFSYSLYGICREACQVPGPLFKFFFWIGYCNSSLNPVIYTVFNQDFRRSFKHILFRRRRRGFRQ

[7] = inhibitors of Sendai virus-induced IRF3 signaling, primary screen, TLR/RLR signaling modifier project, cell-based, Sendai virus stimulus, luciferase, 10K MLSCN set (AID 602276;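 active = inhibition at or above 50% at 10 µM; inactive = inhibition below 50%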;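 note: firefly luciferase from ISG56 promoter only with Renilla not read in this screen; 0% = Sendai virus plus DMSO and 100% = medium plus DMSO without virus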); conditions: HEK293 RL24 IRF3 luciferase reporter, at 10 µM, stronger effect = higher value
[8] = inhibitors of poly I:C-induced TLR3 signaling, primary screen, cell-based, poly I:C stimulus, luciferase, 10K MLSCN set (AID 602277;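 active = inhibition of the reporter signal at or above 50%; inactive = inhibition below 50%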); conditions: HEK293-TLR3 RL24 IRF3 luciferase reporter, at 10 µM, stronger effect = higher value

Compound	cell count [1]	inhibition [1]	inhibition of aggregation [2]	nuclei count [2]	inhibition [3]	nuclei count [3]	fluorescence slope [4]	NADPH fluorescence slope [5]	slope [6]	inhibition [7]	inhibition [8]
Cc1onc(-c2ccccc2Cl)c1C(=O)Nc1cccnc1	286	-2.3% (inactive)	1.8% (inactive)	106%	-78.5% (inactive)	148%	-0.452 (inactive)	2.6e-05 (inactive)	0.00566 (inactive)	0.844% (inactive)	32.2% (inactive)
Cc1cc(C)nc(SCC(=O)Nc2ncc3c(n2)CCCC3=O)n1	188	-8.6% (inactive)	10.1% (inactive)	98.6%	-9.1% (inactive)	85.2%	-0.622 (inactive)	-1.1e-05 (inactive)	0.00766 (inactive)	6.63% (inactive)	11.4% (inactive)
O=C(c1ccccc1-c1ccccc1)N1CCN(c2ccccn2)CC1	384	7.8% (inactive)	-81.8% (inactive)	17.3%	-93.4% (inactive)	102%	-0.5 (inactive)	-3.6e-05 (inactive)	0.00494 (inactive)	43.1% (inactive)	26.8% (inactive)
O=C(CN1C(=O)c2ccccc2S1(=O)=O)NCc1ccccc1Cl	698	4.2% (inactive)	8.6% (inactive)	106%	-45.6% (inactive)	108%	-0.599 (inactive)	-1.3e-05 (inactive)	0.0066 (inactive)	9.36% (inactive)	22.5% (inactive)
Brc1ccc2[nH]c3nc(SCCN4CCOCC4)nnc3c2c1	683	-6.3% (inactive)	9% (inactive)	84.2%	-31.6% (inactive)	114%	-0.56 (inactive)	1.6e-05 (inactive)	0.00594 (inactive)	-18.9% (inactive)	-40.9% (inactive)
CC(C)OC(=O)CSc1nc2cccnc2n1C1CCCCC1	267	-9.7% (inactive)	-18.5% (inactive)	78.8%	-25.1% (inactive)	106%	-0.592 (inactive)	-5.3e-05 (inactive)	0.00357 (inactive)	11.2% (inactive)	17.9% (inactive)
CCC(=O)Nc1ccc2nc(SCC(=O)N3CCCC3)sc2c1	709	-23.3% (inactive)	-2.1% (inactive)	102%	-56.1% (inactive)	122%	-0.503 (inactive)	-2.8e-05 (inactive)	0.00507 (inactive)	-25.3% (inactive)	-44.2% (inactive)
COc1ccc(C)cc1NC(=O)CCC(=O)Nc1ccc2nc(N3CCN(C)CC3)cc(C)c2c1	623	1.5% (inactive)	-9.5% (inactive)	104%	-62.6% (inactive)	108%	-0.428 (inactive)	6e-06 (inactive)	0.00326 (inactive)	-21.1% (inactive)	-51.1% (inactive)
CC1Cc2nc(SCC(=O)Nc3ccc4c(c3)OCO4)n(-c3ccc(F)cc3)c(=O)c2S1 (centres undefined)	680	-23.4% (inactive)	-2.5% (inactive)	102%	-32.8% (inactive)	107%	-0.401 (inactive)	-6.4e-05 (inactive)	0.00514 (inactive)	-0.186% (inactive)	51.2% (active)
O=C(NC1CCCC1)c1ccc2nc[nH]c2c1	427	10.2% (inactive)	0.8% (inactive)	101%	-41.4% (inactive)	114%	-0.62 (inactive)	-3.9e-06 (inactive)	0.00786 (inactive)	9.91% (inactive)	13.1% (inactive)
CCOC(=O)c1c(C)oc2c1c1c(c3ccccc32)OCN(Cc2cccnc2)C1	499	-2.1% (inactive)	8.8% (inactive)	100%	-8.4% (inactive)	104%	-0.367 (inactive)	1.6e-05 (inactive)	0.00433 (inactive)	-1.25% (inactive)	15.3% (inactive)
O=C(CSc1nnnn1-c1ccccc1Cl)Nc1ccc2c(c1)OCCO2	660	-3.4% (inactive)	3.2% (inactive)	107%	-55% (inactive)	118%	-0.548 (inactive)	-5.9e-05 (inactive)	0.00706 (inactive)	15.2% (inactive)	30.5% (inactive)
Cc1cc(Cl)c(S(=O)(=O)Nc2ccc3c(c2)OCCO3)cc1OCC(N)=O	526	1.8% (inactive)	-7.1% (inactive)	106%	-79.1% (inactive)	113%	-0.516 (inactive)	1.1e-05 (inactive)	0.00485 (inactive)	32.8% (inactive)	30.7% (inactive)
Cn1c(C(=O)N2CCCC(C(=O)NCCCc3ccccc3)C2)cc2sccc21 (centres undefined)	550	-16.1% (inactive)	6.7% (inactive)	139%	-32.8% (inactive)	103%	-0.256 (inactive)	6.7e-06 (inactive)	0.00472 (inactive)	0.49% (inactive)	-2.49% (inactive)
